Laboratory results taken from PubChem BioAssay (Tox21).
Records with an inconclusive call do not appear. A call without a number means that no potency is given here. More than one record can exist for a structure, and the calls need not agree. Unmarked numbers belong to inactive results. Calls of active or inactive are those of the source. Calls follow the shape of the dose curve; as a rule, active = well fitted cell-killing curve with a large enough effect in the repeat runs; inconclusive = weak or mixed curves, or effect the other way; inactive = flat fitted curve, though single readings scatter.

assay: qHTS assay to identify small molecule that activate the aryl hydrocarbon receptor (AhR) signaling pathway - cell viability counter screen (AID 743086); conditions: HepG2-AhR-luc viability, CellTiter-Fluor, 24 h; series mostly up to 70.3 µM; also: nearly all actives have a fitted effect of over 45% in size;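 as to viability change, negative = cytotoxic: HepG2 liver cells carrying the AhR DRE luciferase reporter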
Excerpt: U.S. Tox21 Program National Center for Advancing Translational Sciences [NCATS] NIH Chemical Genomics Center [NCGC] U.S. Environmental Protection Agency [EPA] National Institutes of Environmental Health Sciences [NIEHS] National Toxicology Program [NTP] U.S. Food and Drug Administration [FDA] Tox21 Assay overview: The Aryl hydrocarbon Receptor (AhR), a member of the family of basic helix-loop-helix transcription factors, is crucial to adaptive responses to environmental changes. AhR mediates cellular responses to environmental pollutants such as aromatic hydrocarbons through induction of phase I and II enzymes but also interacts with other nuclear receptor signaling pathways A cell based HepG2-AhR-luc assay (HG2L7.5c1 cell line, developed by Dr. Michael S. Denison, University of California at Davis) was used to assess the activation of AhR. HepG2 (human hepatocellular carcinoma) cells were stably transfected with an Ah receptor-responsive firefly luciferase reporter gene plasmid containing 20 dioxin responsive elements and luciferase reporter gene. Increased luciferase activity can be used to identify the compounds that induce AhR activation. The cytotoxicity of the compounds screened against the HepG2-AhR-luc cell line was tested in parallel by measuring the cell viability using CellTiter-Fluor assay in the same wells.
Tox21 Assay Protocol Summary: 4000 cells in 5 uL/well were dispensed into white wall/solid bottom 1536-well plates using a Multidrop Combi (Thermo Fisher Scientific Inc., Waltham, MA) dispenser. After the assay plates were incubated at 37C for 5 h, 23 nL of compound or DMSO vehicle was transferred to the assay plates by a pintool station (Kalypsys, San Diego, CA). The plates were incubated at 37C for 24 hr. For cell viability measurement, 1 ul/well of CellTiter-Fluor reagent (Promega, Madison, WI) was added into the assay plates using a Flying Reagent Dispenser (FRD) (Aurora Discovery, CA),and then the assay plates were incubated at 37C for 30 min. The fluorescence intensity in the plates was measured using a ViewLux plate reader (PerkinElmer, Shelton, CT), followed by the addition of 4 uL of ONE-Glo Luciferase Assay reagent (Promega) using an FRD (Aurora Discovery). After the assay plates were incubated at room temperature for 30 min, luminescence intensity was measured using a ViewLux plate reader (Perkin Elmer).
Potency is read from the fitted curve at half-maximal effect.

Row | Structure (SMILES) | viability change, negative = cytotoxic | Potency
1 | O=S(=O)(O)c1ccc2c(N=Nc3ccc(S(=O)(=O)O)c4ccccc34)c(O)c(S(=O)(=O)O)cc2c1 | -5.27% [at 8.47 µM] | 13.3 µM (active)
2 | CCC[C@@H]1C[C@@H](C(=O)N[C@@H]([C@H]2O[C@H](SC)[C@H](O)[C@@H](O)[C@H]2O)[C@@H](C)O)N(C)C1 |  | inactive
3 | CC(=O)CCC1=C(C)CCCC1(C)C |  | inactive
4 | CC(O)CC(C)O (stereo not given) |  | inactive
5 | CC(=O)CC(=O)Nc1ccc(C)cc1C |  | inactive
6 | c1ccc(-c2nn[nH]n2)cc1 |  | inactive
7 | CC1(C)Oc2ccc(C#N)cc2[C@@H](N2CCCC2=O)[C@@H]1O |  | inactive
8 | CCC(=O)c1c(O)cc(O)cc1O |  | inactive
9 | CC(CO)(CO)CO |  | inactive
10 | CCCCCc1cccc(=O)o1 |  | inactive
11 | C/C(CC(C)C)=N\O |  | inactive
12 | Cc1ccnc(N)c1 |  | inactive
13 | CC1(C)O[C@H]2CC(=O)OC[C@]23[C@H]2CC[C@@]4(C)[C@H](c5ccoc5)OC(=O)[C@H]5O[C@]54[C@]2(C)C(=O)C[C@@H]13 |  | inactive
14 | Cc1c(NC(=O)c2cccnc2)c(=O)n(-c2ccccc2)n1C |  | inactive
15 | CCn1cc(C(=O)O)c(=O)c2cnc(N3CCCC3)nc21 |  | inactive
16 | CN(C)C(C)(C)CO |  | inactive
17 | Nc1nnnn1-c1ccccc1 |  | inactive
18 | O=C(O)[C@H](O)c1ccccc1 |  | inactive
19 | C=C(C)[C@@H]1CC=C(C)C(=O)C1 |  | inactive
20 | CCCCCCCCCCOC(C)=O |  | inactive

Row | Structure (SMILES) | viability change, negative = cytotoxic | Potency
21 | N#Cc1cscn1 |  | inactive
22 | O=C(O)CCCCCC(=O)O |  | inactive
23 | CC(C)=CCC[C@@](C)(O)[C@H]1CC=C(C)CC1 |  | inactive
24 | CCCCOCCOC(=O)COc1ccc(Cl)cc1Cl |  | inactive
25 | CC1=C(O)C(=O)C(C)O1 (stereo not given) |  | inactive
26 | CCCCCCCCCCCCCBr |  | inactive
27 | CCC(C)C(C)=O (stereo not given) |  | inactive
28 | COC(=O)c1cccc(Cl)c1 |  | inactive
29 | CNCCS(=O)(=O)O |  | inactive
30 | CCO[Si](CC)(OCC)OCC |  | inactive
31 | CC(=O)OC(C)=O |  | inactive
32 | Cc1ccc2c(c1)C(=O)c1ccccc1C2=O |  | inactive
33 | CC(=O)OCC(=O)Nc1cc(C#N)cc(NC(=O)COC(C)=O)c1Cl |  | inactive
34 | NCCOCCN |  | inactive
35 | c1ccc(B(c2ccccc2)c2ccccc2)cc1 |  | inactive
36 | Cc1c(Cl)cccc1Cl |  | inactive
37 | [O]=[Mo](=[O])=[O] |  | inactive
38 | C[C@@H](O)C(=O)O |  | inactive
39 | CC(=O)C(C)O (stereo not given) |  | inactive
